HCMV antiviral = inhibitors of human cytomegalovirus. HFF cells, HCMV-luciferase reporter, 72 h; hits give low values. activity change, negative = inhibition, % at 57.5 µM. AID 1259415. 410,000 compounds, 4.5% hits; in the data active means activity change below about -60%; inconclusive means no clear call, values can overlap the other calls; inactive means above about -39%
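Steps: HFFs plated, 16 h 37C; compounds added; HCMV-luciferase added to MOI 1 PFU/cell; 72 h 37C; OneGlo reagent, 5 min room temperature; luminescence read, normalized to controls.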
Vaccinia mCherry = inhibitors of vaccinia virus infection (mCherry reporter signal) | Vaccinia virus mCherry reporter infection, fluorescence | Potency, µM (highest dose often 36.5 µM), for the others: top-dose activity change, negative = inhibition, usual class: inhibitors | 310,000 compounds, 0.63% hits | AID 720579; calls by dose curve; tested in A549 cells; further: potency means the concentration at half of the fitted maximal effect; nearly all actives have a fitted effect of over 35% in size
VACV Venus inh = vaccinia inhibition (Venus reporter); Vaccinia virus Venus reporter expression, fluorescence; Potency, µM (titrated, usually from 36.5 µM), without a hit: top-dose activity change, negative = inhibition, most hits filed as inhibitors; 330,000 compounds, 0.46% hits; AID 720580; calls by dose curve; tested in A549 cells; further: potency means the concentration at half of the fitted maximal effect; nearly all actives have a fitted effect of over 30% in size
FMDV antiviral = antivirals against foot and mouth disease virus; Potency, µM (titrated, usually from 57.9 µM), for the others: at the highest dose activity change, negative = inhibition, most hits filed as inhibitors; 410,000 compounds, 1.2% hits; FMDV antiviral cell-based qHTS; calls by dose curve; tested in HEK293T cells; further: read-out not given here; potency means the concentration at half of the fitted maximal effect; nearly all actives have a fitted effect of over 45% in size
Marburg entry inh = inhibitors of Marburg virus binding or cell entry | 300,000 compounds, 1.8% hits | Potency, µM (highest dose often 37.8 µM), for inactives: at the highest dose activity change, negative = inhibition, hits mostly inhibitors | AID 540276 | Marburg virus pseudotyped entry inhibition, cell reporter; calls by dose curve; tested in HEK293 cells; further: potency means the concentration at half of the fitted maximal effect
Lassa entry inh = blocks Lassa virus binding to or entry into cells | Lassa virus pseudotype entry inhibition, cell reporter | Potency, µM (highest dose often 37.9 µM), inactives show at the highest dose activity change, negative = inhibition, usual class: inhibitors | 300,000 compounds, 1.2% hits | AID 540256; calls by dose curve; tested in HEK293 cells; further: potency means the concentration at half of the fitted maximal effect; nearly all actives have a fitted effect of over 50% in size
* = called active by the depositor; i = inactive; ? = inconclusive; · = no result given; [ ] = dose if it differs, or a comment. Only some compounds are listed: those with a hit (about 6.5% of all), similar ones and a draw of the others. On the % scale 0 is the no-effect control and ±100 the full control effect.

SMILES	HCMV antiviral	Vaccinia mCherry	VACV Venus inh	FMDV antiviral	Marburg entry inh	Lassa entry inh
CCC(O)CC(C(=O)NNc1ccccc1)C(=O)NNc1ccccc1 (stereo not given)	-37.8	-13.9%	-8.0%	-1.7%	2.51µM*	?
CCc1cccc(NC(=O)C2CCN(S(=O)(=O)c3cccc(-c4noc(C)n4)c3)CC2)c1	-61.0*	-9.8%	-17.7%	-31.2%	·	?
CCN1CCc2c(sc(NC(=O)CSc3ccccc3)c2-c2nc3ccccc3s2)C1	57.4	-19.6%[7.34 µM]	-19.5%[7.34 µM]	-12.6%	·	-27.1%[46.1 µM]
COC(=O)c1[nH]c2ccccc2c1NC(=O)/C=C/c1ccc2c(c1)OCO2	-10.8	-7.0%	-6.6%	18.9%	-11.4%	-3.3%
Cc1cccc(NC(=O)CNC(=O)Cc2ccc(S(=O)(=O)N3CCOCC3)s2)c1C	-103.8*	·	·	-2.7%	·	·
CN1CCN(c2ccc(N)c(N3CCN(C)CC3)c2)CC1	72.4	·	-12.5%	-10.4%	?	1.4%
COc1c2ccccc2c(OC)c2ccccc12	-63.8*	-17.0%	-8.3%	25.8%	3.9%[46.1 µM]	15.2%[46.1 µM]
Cc1ccc[n+](CC(=O)c2ccc(-c3ccccc3)cc2)c1	-68.4*	i	-9.9%	-19.9%	-11.7%	-7.0%
CCn1nc(-c2ccccc2)nc2c(=O)n(C)c(=O)nc1-2	·	2.51µM*	2.24µM*	1.78µM*	0.891µM*	?
Cc1cccc(C)c1-n1c(C)cc(/C=N/NC(N)=S)c1C	17.2	-16.6%	?	?	?	?
Cc1ccc(NC(=O)CSc2ncnc3ccccc23)cc1S(=O)(=O)N1CCCCCC1	25.8	?	?	8.91µM*	?	-0.3%
Cc1cc(Nc2cc(F)c(F)c(F)c2)cc(=O)n1-c1cc(F)c(F)c(F)c1	-38.8	·	·	·	·	·
CCc1ccccc1Nc1cc(C(=O)NC2CCC(C)CC2)c2ccccc2n1 (stereo not given)	-82.3*	-20.4%	-19.5%	54.2%	1.2%[46.1 µM]	?
CCC1(C)NC(=O)N(/N=C/c2cc(OC)c(O)c(OC)c2)C1=O (stereo not given)	26.5	-8.6%	-6.3%	-7.9%	7.6%	-14.9%
Cc1cc(C)cc(OCc2nc3ncc(Br)cc3[nH]2)c1	-62.5*	?	-28.2%	-21.2%	?	?
COc1ccc(-c2nc(C)sc2CC(=O)O)cc1OC	-24.2	-11.6%	-7.4%	-6.0%	25.2%[46.1 µM]	3.0%
COc1ccc(N2CCN(S(=O)(=O)CCNC(=O)COc3ccccc3F)CC2)cc1	-13.1	-7.2%	-4.5%	-1.0%	·	-1.3%[46.1 µM]
Cc1ccc(C(=O)Nc2ccc(S(=O)(=O)N3CCCC3)cc2)o1	16.6	-8.7%	-7.6%	-0.2%	0.7%	-6.4%
COc1ccc(C)c2sc(NC(=O)CCS(=O)(=O)c3ccccc3)nc12	-89.2*	?	?	-17.3%	?	?
CCCCC[C@H](C)N1C[C@H](COCc2ccccc2)Oc2cc(N3CC[C@H](O)C3)ccc2S1(=O)=O	-5.0	i	2.7%	17.7%	·	·
COc1ccccc1C1CCN(c2cc(O)ccc2[N+](=O)[O-])CC1	-72.1*	-14.4%	-14.5%	?	?	?
Cc1ccccc1Nc1nc(N)c(C(=O)c2ccccc2Cl)s1	-68.9*	?	?	-13.1%	·	11.1%[46.1 µM]
CC1CC(C)CN(S(=O)(=O)c2ccc(C(=O)N3CCCC3)cc2)C1 (stereo not given)	?	i	-7.9%	-4.5%	13.3%	-14.5%
CS(=O)(=O)NCCSc1nnnn1-c1ccccc1	16.3	·	-7.7%	3.6%	?	4.3%
COc1ccc(C(=O)Cn2nc(CNc3ccc(Br)cc3)[n+]3c2CCCCC3)cc1	-60.5*	-5.9%	-7.9%	-15.8%	?	-27.1%
SMILES	HCMV antiviral	Vaccinia mCherry	VACV Venus inh	FMDV antiviral	Marburg entry inh	Lassa entry inh
O=C(NNC(=O)c1ccccc1Cl)c1ccccc1Cl	73.2	i[7.34 µM]	-7.9%[7.34 µM]	48.4%	28.0%[46.1 µM]	3.5%
CN(C)CCNc1cc(N2CCN(C)CC2)ncn1	·	-20.5%	-11.4%	·	·	·
Cc1cc(/C=N\NC(=O)c2cccs2)c(C)n1-c1ccc2ncccc2c1	38.5	·	?	-29.2%	?	10µM*
Nc1c(N(CCC2=CCCCC2)C(=O)COc2ccc(F)cc2Cl)c(=O)[nH]c(=O)n1Cc1ccccc1	-98.0*	·	·	?	·	·
COc1ccc(/C=N/N2CCN(Cc3ccccc3)CC2)cc1	3.4	·	·	3.6%	·	·
NS(=O)(=O)c1ccc(CCNCc2cc(Cl)ccc2OCc2ccccc2)cc1	-66.8*	-26.8%	-19.1%	?	?	-20.6%[46.1 µM]
CCOC(=O)C1CCCN(C(=O)c2cc3nc(-c4ccc5c(c4)OCO5)cc(C(F)(F)F)n3n2)C1 (stereo not given)	-22.7	·	·	35.5µM*	?	?
CCc1cccc(-n2nnc(S(=O)(=O)c3ccc(OC)cc3)c2C)c1	-35.4	-11.1%	-6.1%	?	?	?
N#C/C(=C\c1cn(Cc2ccccc2)c2ccccc12)C(=O)NCc1ccco1	-34.3	-27.5%	-35.7%	-6.2%	0.4%	4.9%
CCNc1nc(NC(C)(C)C)nc(N2CCCCC2)n1	-72.4*	-22.5%	-20.9%	-28.8%	2µM*	?
COc1ccc(Br)cc1/C=C/C(=O)c1ccc(NC(C)=O)cc1	-97.6*	4.47µM*	5.62µM*	10µM*	?	3.98µM*
COc1ccc(C(C(=O)NC2CCCCC2)N(C(=O)CCl)c2ccc(C)cc2)cc1 (stereo not given)	-98.9*	-1.5%	-25.8%	?	?	?
Fc1ccc(C(NCCc2ccc(Cl)cc2)c2nnc(-c3ccccc3)o2)c(Cl)c1 (stereo not given)	10.1	-10.1%	-3.9%	13.6%	-23.9%[46.1 µM]	10.0%[46.1 µM]
Cc1cc(O)cc(O)c1C(=O)Cc1ccccc1	-70.6*	-27.0%	-22.5%	0.0%	?	?
COc1ccc(OCC(=O)Nc2ccc3c(c2)nc(CCN2CCCCC2)n3C)cc1	?	·	·	4.0%	·	·
COc1ccc(C2c3c(-c4c(C)cc(C)cc4O)n[nH]c3C(=O)N2Cc2ccco2)cc1 (stereo not given)	?	-16.7%	-11.1%	?	?	-17.1%[46.1 µM]
COc1ccc(S(=O)(=O)N(CC(=O)NCc2ccccc2OC)c2ccc(C)cc2)cc1	-67.6*	?	?	4.4%	·	-19.6%[46.1 µM]
COc1ccccc1CN(Cc1cc2cc(C)ccc2[nH]c1=O)Cc1nnnn1Cc1ccco1	-3.8	·	?	?	12.6µM*	?
COc1ccccc1N(C)S(=O)(=O)c1ccc(C(=O)O)cc1	?	i	1.5%	30.6%	19.4%[46.1 µM]	3.7%[46.1 µM]
CC(=O)N(c1nc2ccccc2s1)N1C(=O)c2ccccc2C1=O	-4.9	·	·	·	·	·
